PubChem BioAssay AID1159580 (chemical genetic matrix, 2015)
In all, about 5,500 compounds went through this assay and about 2,000 (36%) were called active. Roughly 18% stayed inconclusive and do not appear here. Cut-off read from the data, not from the text of the source: active = normalized growth mostly below about 0.91 (no sharp cut-off); inconclusive = no clear call, values can overlap the other calls; inactive = mostly above about 0.92. This is one part of the list.

Test: chemical genetic growth profiling, strain panel (AID 1159580);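 note: tested at 20 µM; growth read once vehicle control cultures reached saturation at 30 °C; 1 = growth at the plate median or of vehicle wells; lower values mean less growth of the strain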
Details: S. cerevisiae deletion strains, growth OD
[1] = locus YAL040C, strain CLN3, stronger effect = lower value
[2] = locus YER002W, strain NOP16, stronger effect = lower value
[3] = locus YGR078C, strain PAC10, stronger effect = lower value
[4] = locus YMR307W, strain GAS1, stronger effect = lower value
[5] = locus YNL175C, strain NOP13, stronger effect = lower value
[6] = locus YNL197C, strain WHI3, stronger effect = lower value
[7] = locus YNL224C, strain SQS1, stronger effect = lower value
[8] = locus YNL322C, strain KRE1, stronger effect = lower value
[9] = locus YOR083W, strain WHI5 (second series), stronger effect = lower value

Measured: normalized growth

O=C1C=CC(=O)C=C1
inactive: [1] 0.986 | [2] 1 | [3] 0.912 | locus YMR263W, strain SAP30, stronger effect = lower value 1 | [4] 1.04 | [5] 1.02 | [6] 1.05 | [7] 1 | [8] 0.99 | [9] 1.01 | locus YPL055C, strain LGE1, stronger effect = lower value 0.979

CC(=O)O[C@H]1CC2(C)[C@@H](C[C@@H](O)[C@H]3[C@@]4(C)CC[C@@H](O)[C@@H](C)[C@@H]4CC[C@@]32C)C1=C(CCC=C(C)C)C(=O)O (some centres undefined)
inactive: [1] 1.02 | locus YCL061C, strain MRC1 (second series), stronger effect = lower value 1.01 | locus YDR150W, strain NUM1, stronger effect = lower value 1.02 | locus YDR363W, strain ESC2, stronger effect = lower value 1.02 | [2] 1.04 | [3] 1.03 | [5] 1 | [6] 1 | [7] 0.974 | [8] 1.01 | [9] 0.996 | locus YPL241C, strain CIN2, stronger effect = lower value 1.01

COc1cc2c(cc1-c1coc3c4c(c(OC)cc3c1=O)OC(C)(C)C=C4)OCO2
active: locus YDR137W, strain rgp1, stronger effect = lower value 0.654 | locus YDR195W, strain ref2 1.18 [resistant] | locus YDR392W, strain spt3, stronger effect = lower value 0.295 | locus YLR262C, strain YPT6 (second series), stronger effect = lower value 0.681 | locus YLR418C, strain cdc73, stronger effect = lower value 0.798 | locus YNL071W, strain lat1, stronger effect = lower value 0.799 | locus YNL233W, strain BNI4, stronger effect = lower value 0.868 | locus YPL051W, strain arl3, stronger effect = lower value 0.895
inactive: locus YAL013W, strain DEP1, stronger effect = lower value 0.934 | locus YAL021C, strain ccr4, stronger effect = lower value 0.993 | locus YAL026C, strain drs2, stronger effect = lower value 1.03 | locus YAL030W, strain snc1, stronger effect = lower value 1.03 | locus YBL061C, strain skt5, stronger effect = lower value 1.02 | locus YBR009C, strain hhf1, stronger effect = lower value 0.95 | locus YBR021W, strain FUR4, stronger effect = lower value 1.05 | locus YBR023C, strain chs3, stronger effect = lower value 0.971 | locus YBR171W, strain sec66, stronger effect = lower value 1.03 | locus YBR229C, strain ROT2, stronger effect = lower value 0.994 | locus YBR231C, strain swc5, stronger effect = lower value 1.04 | locus YBR279W, strain paf1, stronger effect = lower value 0.985 | locus YCL011C, strain gbp2, stronger effect = lower value 1 | locus YCL016C, strain dcc1, stronger effect = lower value 0.982 | locus YCL029C, strain bik1, stronger effect = lower value 0.985 | locus YCL061C, strain MRC1, stronger effect = lower value 1.01 | locus YCL069W, strain vba3, stronger effect = lower value 1.05 | locus YCR088W, strain abp1, stronger effect = lower value 1.05 | locus YDL005C, strain med2, stronger effect = lower value 1.04 | locus YDL035C, strain GPR1, stronger effect = lower value 0.998 | locus YDL040C, strain nat1, stronger effect = lower value 1.02 | locus YDL074C, strain BRE1, stronger effect = lower value 0.902 | locus YDL101C, strain DUN1, stronger effect = lower value 0.95 | locus YDL134C, strain PPH21, stronger effect = lower value 0.907 | locus YDL185W, strain tfp1, stronger effect = lower value 1.01 | locus YDL192W, strain arf1, stronger effect = lower value 0.966 | locus YDR001C, strain nth1, stronger effect = lower value 1.04 | locus YDR069C, strain doa4, stronger effect = lower value 1.04 | locus YDR101C, strain arx1, stronger effect = lower value 1 | locus YDR159W, strain sac3, stronger effect = lower value 0.981 | locus YDR162C, strain NBP2, stronger effect = lower value 0.884 | locus YDR297W, strain sur2, stronger effect = lower value 1.02 | locus YDR318W, strain mcm21, stronger effect = lower value 0.964 | locus YDR334W, strain swr1, stronger effect = lower value 1.04 | locus YDR335W, strain msn5, stronger effect = lower value 1.03 | locus YDR388W, stronger effect = lower value 0.986 | locus YDR502C, strain sam2, stronger effect = lower value 0.97 | locus YEL003W, strain gim4, stronger effect = lower value 1.02 | locus YEL037C, strain rad23, stronger effect = lower value 1.04 | locus YEL061C, strain CIN8 (second series), stronger effect = lower value 1.04 | locus YER015W, strain faa2, stronger effect = lower value 0.991 | locus YER016W, strain bim1, stronger effect = lower value 1.03 | locus YER110C, stronger effect = lower value 0.994 | locus YER111C, strain swi4, stronger effect = lower value 0.994 | locus YER155C, strain BEM2 (second series), stronger effect = lower value 0.926 | locus YER155C, strain BEM2, stronger effect = lower value 0.988 | locus YER167W, strain BCK2, stronger effect = lower value 1.01 | locus YFR010W, strain ubp6, stronger effect = lower value 1.07 | locus YGL078C, strain dbp3, stronger effect = lower value 0.983 | locus YGL086W, strain mad1, stronger effect = lower value 0.959 | locus YGL167C, strain pmr1, stronger effect = lower value 1.02 | locus YGL173C, strain kem1, stronger effect = lower value 1 | locus YGL227W, strain vid30, stronger effect = lower value 1.08 | locus YGL240W, strain doc1, stronger effect = lower value 0.984 | locus YGL248W, strain PDE1, stronger effect = lower value 0.929 | locus YGL253W, strain hxk2, stronger effect = lower value 1.01 | locus YGR135W, strain pre9, stronger effect = lower value 0.916 | locus YGR252W, strain gcn5, stronger effect = lower value 0.863 | locus YHR013C, strain ard1, stronger effect = lower value 0.991 | locus YHR027C, strain rpn1, stronger effect = lower value 1.03 | locus YHR030C, strain SLT2, stronger effect = lower value 0.968 | locus YHR079C, strain IRE1 (second series), stronger effect = lower value 0.995 | locus YHR094C, strain hxt1, stronger effect = lower value 1 | locus YHR129C, strain ARP1, stronger effect = lower value 0.959 | locus YHR142W, strain chs7, stronger effect = lower value 0.976 | locus YHR200W, strain rpn10, stronger effect = lower value 0.957 | locus YIL066C, strain RNR3, stronger effect = lower value 0.991 | locus YIL073C, strain SPO22, stronger effect = lower value 0.919 | locus YIL125W, strain kgd1, stronger effect = lower value 0.982 | locus YIR030C, strain dcg1, stronger effect = lower value 1 | locus YJL092W, strain hpr5, stronger effect = lower value 1.04 | locus YJL095W, strain BCK1 (second series), stronger effect = lower value 0.974 | locus YJL095W, strain BCK1, stronger effect = lower value 0.809 | locus YJL115W, strain asf1, stronger effect = lower value 1.04 | locus YJL129C, strain trk1, stronger effect = lower value 1.03 | locus YJL134W, strain LCB3, stronger effect = lower value 1 | locus YJL154C, strain vps35, stronger effect = lower value 1.04 | locus YJL164C, strain tpk1, stronger effect = lower value 0.968 | locus YJL166W, strain qcr8, stronger effect = lower value 0.933 | locus YJL168C, strain set2, stronger effect = lower value 0.985 | locus YJL187C, strain SWE1 (second series), stronger effect = lower value 0.938 | locus YKL009W, strain mrt4, stronger effect = lower value 1.01 | locus YKL068W, stronger effect = lower value 1 | locus YKL085W, strain MDH1 (second series), stronger effect = lower value 1 | locus YKL085W, strain MDH1, stronger effect = lower value 1 | locus YKL160W, strain elf1, stronger effect = lower value 0.927 | locus YKR001C, strain vps1, stronger effect = lower value 0.937 | locus YKR026C, strain gcn3, stronger effect = lower value 1.06 | locus YKR091W, strain srl3, stronger effect = lower value 1.02 | locus YLL001W, strain dnm1, stronger effect = lower value 1.01 | locus YLL026W, stronger effect = lower value 1.04 | locus YLL041C, strain sdh2, stronger effect = lower value 1.03 | locus YLR027C, strain aat2, stronger effect = lower value 0.992 | locus YLR039C, strain RIC1, stronger effect = lower value 0.788 | locus YLR058C, strain SHM2, stronger effect = lower value 0.984 | locus YLR102C, strain apc9, stronger effect = lower value 0.997 | locus YLR221C, strain rsa3, stronger effect = lower value 1.01 | locus YLR258W, strain gsy2, stronger effect = lower value 0.978 | locus YLR268W, strain sec22, stronger effect = lower value 0.998 | locus YLR320W, strain mms22, stronger effect = lower value 0.912 | locus YLR342W, strain FKS1 (second series), stronger effect = lower value 0.936 | locus YLR342W, strain FKS1, stronger effect = lower value 0.968 | locus YLR357W, strain rsc2, stronger effect = lower value 1.12 | locus YLR370C, strain arc18, stronger effect = lower value 0.973 | locus YLR371W, strain rom2, stronger effect = lower value 1.02 | locus YLR384C, strain iki3, stronger effect = lower value 1.03 | locus YML016C, strain PPZ1, stronger effect = lower value 0.987 | locus YML032C, strain rad52, stronger effect = lower value 0.963 | locus YML120C, strain ndi1, stronger effect = lower value 0.971 | locus YML124C, strain tub3, stronger effect = lower value 1 | locus YMR058W, strain fet3, stronger effect = lower value 1 | locus YMR078C, strain ctf18, stronger effect = lower value 0.986 | locus YMR125W, strain sto1, stronger effect = lower value 1.01 | locus YMR129W, stronger effect = lower value 1.03 | locus YMR205C, strain PFK2, stronger effect = lower value 0.919 | locus YMR223W, strain ubp8, stronger effect = lower value 0.928 | locus YMR231W, strain pep5, stronger effect = lower value 1.01 | [4] 0.685 | locus YNL067W, strain RPL9B, stronger effect = lower value 0.956 | locus YNL209W, strain ssb2, stronger effect = lower value 1 | locus YNL248C, strain rpa49, stronger effect = lower value 1.1 | locus YNL250W, strain rad50, stronger effect = lower value 0.972 | locus YNL271C, strain bni1, stronger effect = lower value 0.991 | locus YNL298W, strain CLA4, stronger effect = lower value 0.953 | locus YNL307C, strain MCK1, stronger effect = lower value 0.907 | locus YNL322C, strain KRE1 (second series), stronger effect = lower value 1.04 | locus YNR049C, strain mso1, stronger effect = lower value 1.03 | locus YNR052C, strain pop2, stronger effect = lower value 0.944 | locus YOL006C, strain TOP1, stronger effect = lower value 0.842 | locus YOL012C, strain htz1 0.696 | locus YOL147C, strain pex11, stronger effect = lower value 0.996 | locus YOR001W, strain rrp6, stronger effect = lower value 1.02 | locus YOR061W, strain CKA2, stronger effect = lower value 1.02 | locus YOR069W, strain VPS5, stronger effect = lower value 0.973 | locus YOR070C, strain gyp1, stronger effect = lower value 0.992 | locus YOR080W, strain dia2, stronger effect = lower value 1.04 | locus YOR083W, strain WHI5, stronger effect = lower value 0.959 | locus YOR106W, strain vam3, stronger effect = lower value 0.996 | locus YOR136W, strain idh2, stronger effect = lower value 0.98 | locus YOR144C, strain elg1, stronger effect = lower value 0.993 | locus YOR184W, strain ser1, stronger effect = lower value 0.904 | locus YOR265W, strain rbl2, stronger effect = lower value 1.01 | locus YOR270C, strain vph1, stronger effect = lower value 0.871 | locus YOR290C, strain snf2, stronger effect = lower value 0.948 | locus YOR316C, strain cot1, stronger effect = lower value 0.985 | locus YPL078C, strain atp4, stronger effect = lower value 0.95 | locus YPL106C, strain sse1, stronger effect = lower value 1.05 | locus YPL240C, strain hsp82, stronger effect = lower value 1.04 | locus YPR119W, strain clb2, stronger effect = lower value 0.995 | locus YPR141C, strain kar3, stronger effect = lower value 0.999 | locus YPR163C, strain tif3, stronger effect = lower value 0.986 | locus YPR167C, strain met16, stronger effect = lower value 0.972 | strain wtn01, stronger effect = lower value 0.989
